HEK293 viab: reduces viability of HEK-293 SNCA reporter cells; HEK-293-SNCA-luc viability, GF-AFC fluorescence, 24 h; Potency, µM (highest dose often 57.1 µM), for the others: at the highest dose activity change, negative = cytotoxicity, actives largely listed as cytotoxic; 150,000 compounds, 0.12% hits; AID 1671193;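 note: potency is the fitted concentration of half-maximal effect; 0% = DMSO-treated cells and -100% = medium-only wells without cells; nearly all actives have a fitted effect of over 30% in size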
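HEK-293-SNCA-luc cells (1500/well) plated 24 h, then exposed 24 h to a dilution series; GF-AFC added 30 min at 37C, fluorescence 405/540 nm; normalised to medium-only and DMSO wells, Hill fit.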
KDM5B inhibitor: KDM5B demethylase inhibition. Potency, µM (titrated, usually from 57.7 µM), actives largely listed as inhibitors. KDM5B demethylase, FDH-coupled NADH fluorescence (FDH is formaldehyde dehydrogenase). Q9UGL1. 220,000 compounds, 2.6% hits; note: potency is the fitted concentration of half-maximal effect; 0% is about no effect; nearly all actives have a fitted effect of over 70% in size
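Coupled FDH/NAD⁺ fluorescence readout. KDM5BΔAP 200 nM final; compound titration, 10 min RT preincubation; substrate mix 12.5 µM H3K4me3, 25 µM 2-OG, 50 µM Fe(II), 100 µM ascorbate, 0.25 mM NAD⁺, 0.25 U/mL FDH; ΔRFU over 30 min.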
SNCA expr inhib: inhibitors of alpha-synuclein (SNCA) gene expression; Potency, µM (series often up to 57.2 µM), without a hit: at the top dose activity change, negative = inhibition, most hits filed as inhibitors; HEK-293 SNCA-luciferase knock-in, luminescence, 24 h; AID 1671194; 140,000 compounds, 0.17% hits;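 note: potency is the fitted concentration of half-maximal effect; plate controls were DMSO cells for no effect and cell-free wells for full effect; nearly all actives have a fitted effect of over 45% in size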
IP6K1 inh: inhibitors of human IP6K1; IP6K1 kinase, ADP-Glo luminescence, 2 h; stronger effect = lower value; activity change, % (series mostly up to about 58 µM); 140,000 compounds, 0.81% hits; in the data active = activity change below about -25%; note: % is set by controls: 0 for no effect and ±100 for the full control effect
Target sequence (Q92551 whole entry, looked up): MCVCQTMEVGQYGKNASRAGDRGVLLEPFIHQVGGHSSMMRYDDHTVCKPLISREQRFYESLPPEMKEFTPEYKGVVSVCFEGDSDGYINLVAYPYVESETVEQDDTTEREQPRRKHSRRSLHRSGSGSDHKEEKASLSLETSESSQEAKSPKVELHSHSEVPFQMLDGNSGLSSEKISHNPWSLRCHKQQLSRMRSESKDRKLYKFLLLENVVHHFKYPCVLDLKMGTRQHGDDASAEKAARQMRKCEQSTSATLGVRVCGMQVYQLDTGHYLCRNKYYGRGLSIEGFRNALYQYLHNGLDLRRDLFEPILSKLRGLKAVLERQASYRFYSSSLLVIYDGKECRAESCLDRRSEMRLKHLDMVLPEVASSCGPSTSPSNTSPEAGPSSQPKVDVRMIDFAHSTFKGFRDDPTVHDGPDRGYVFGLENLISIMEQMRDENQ
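ADP-Glo luminescence measures ADP made by human IP6K1 during a 2 h RT reaction with ATP/IP6 (mix at 1.3 mM/130 uM); top library doses 57.5 and 19.1 uM final.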
An asterisk follows results filed as active; i = inactive; ? = inconclusive; · = not tested or not shown; [ ] = dose if it differs, or a comment. Shown are actives, neighbours in structure and some others; about 2.8% of the full set was active somewhere. Unless noted, calls come from the whole dose curve; as a rule, active = well fitted curve in the direction sought with a large enough effect; inconclusive = small, poorly fitted or top-dose-only effect, or another doubt; inactive = no such curve, though single readings can be large; an effect the other way counts as inactive or inconclusive.

SMILES	HEK293 viab	KDM5B inhibitor	SNCA expr inhib	IP6K1 inh
COC(=O)[C@@H]1Cc2c([nH]c3ccccc23)[C@H]2C[C@H](NC[C@H]3CCCO3)C[C@@H](c3ccccc3F)N21	-13.6%	28.2µM*	-12.0%	8.9
O=C(CCc1nc(CSc2nc3ccccc3o2)no1)Nc1ccc(C(F)(F)F)cc1	·	i	·	·
C/C=C(\C)CN1CCC(Oc2cccc(C(=O)NCc3ccccn3)c2)CC1	·	i	·	·
CCS(=O)(=O)N1C[C@@H](COc2cccnc2)[C@H](c2ccccn2)C1	2.6%	i	7.1%	-1.2
COCCNC(=O)c1ccc2c(c1)NC(C)(COc1ccc(OC)cc1)CO2 (configuration not stated)	15.6%[87.6 µM]	35.5µM*	-5.7%[87.6 µM]	-8.7
COCC(C)Nc1nccc(C2(c3ccccc3Cl)CCNCC2)n1 (configuration not stated)	-8.2%	22.4µM*	8.5%	4.8
COc1ccccc1NC(=O)Cn1c(=O)n(CCCCCC(=O)NCc2ccccc2)c(=O)c2sccc21	2.1%	i	-13.7%	16.1
Cc1ccc(CNC(=O)Nc2cccc(-c3ccc(N4CCOCC4)nn3)c2)cc1	-1.0%	i	-4.8%	-13.0
COc1ccc(Cl)cc1-c1ccc2c(c1)C(=O)N1CCN(C(=O)C3CCCC3)C[C@H]1C(=O)N2	5.4%	20µM*	13.6%	4.3
COc1ccc(-c2noc([C@@H]3C[C@@H](O)CN3Cc3cc4ccccc4o3)n2)cc1	-9.6%[87.6 µM]	31.6µM*	37.7%[87.6 µM]	3.1
CC1(COc2cccnc2)COc2ccc(C(=O)NCCOc3ccccc3)cc2N1 (configuration not stated)	?	31.6µM*	?	7.4
CCOC(=O)C1=C(C)NC(=O)C1(NC(=O)c1ccco1)C(F)(F)F (configuration not stated)	·	i	·	·
CN1C(=O)C(c2ccccc2)CC12CCN(C(=O)Cc1ccccc1)CC2 (configuration not stated)	-12.3%	i	-1.1%	12.2
CNC(=O)N1C[C@@H](CN(C)C)[C@H](N)C1	1.7%	i	-9.6%	9.8
O=C(NCc1ccc(F)cc1)C1CC(=O)N(c2n[nH]c3ccccc23)C1 (configuration not stated)	13.8%	?	-10.1%	2.7
O=C(c1cccc(Cl)c1)N1Cc2ccccc2CC2(CCCN2Cc2ccncc2)C1 (configuration not stated)	-20.2%	50.1µM*	-21.5%	-10.8
COc1ccc2nc3n(c2c1)[C@@H](CNCc1ccccc1)COC3	-13.2%[87.6 µM]	i	5.0%[87.6 µM]	-5.8
CN(C)C(=O)c1ccnc(-c2nnc3ccc(NCCN4CCOCC4)nn23)c1	9.6%[87.6 µM]	35.5µM*	-5.6%[87.6 µM]	-3.1
CCCc1noc(-c2cccn3c(CNC(=O)c4cc(F)ccc4Cl)nnc23)n1	-7.4%	25.1µM*	0.5%	-2.6
Cc1noc(-c2cccc(F)c2)c1C(=O)NCCc1ccc(F)cc1	4.1%	i	-3.2%	1.8
CC(=O)Oc1c(-c2ccc(NC(=O)c3ccco3)cc2)c(-c2cccc(F)c2)nn1-c1ccc(C)cc1	0.0%	?	6.2%	15.8
Cn1cnc2cc(Nc3ccc(Cl)cc3F)cc(C(=O)NCc3cccnc3)c21	-14.3%[87.6 µM]	35.5µM*	?	15.8
COc1ccc(-c2nc3cnccn3c2NCCC(=O)O)cc1	?	28.2µM*	1.2%	5.6
Cc1noc(-c2ccc3c(c2)OCO3)c1C(=O)NCCSCc1ccccc1	-0.8%	31.6µM*	3.1%	-6.5
O=C(Nc1cccc(F)c1)c1cc2n(n1)CC(c1ccc(Br)cc1)OC2 (configuration not stated)	4.6%	25.1µM*	3.5%	5.4
SMILES	HEK293 viab	KDM5B inhibitor	SNCA expr inhib	IP6K1 inh
COc1cccc(-c2cc(-c3ccc(OC)nc3)c3cncn3c2)c1	-9.1%[87.6 µM]	31.6µM*	6.3%[87.6 µM]	-20.3
CNc1ncccc1C(=O)N[C@@H]1COCC[C@@H]1OCc1ccccc1	4.9%	28.2µM*	4.0%	5.3
COc1ccc(-c2nc(Cn3c(-c4cccc(Cl)c4)nc(C)c(CCO)c3=O)c(C)o2)cc1	5.8%	28.2µM*	17.4%	3.1
COc1ccc(-c2ccc3nnc(CNC(=O)c4ccc(C)c(C)c4)n3n2)cc1	4.1%	25.1µM*	-10.2%	15.0
C#CCN(C)C(=O)[C@@H](C)C1CC[C@@]2(C)Cc3sc(NCCCC)nc3[C@@H](C)[C@@H]2[C@H]1O (some centres not stated)	-4.5%[87.6 µM]	?	32.8%[87.6 µM]	-8.6
CC(=O)N1CCCN(c2ncnc3c2CN(C2CCCNCC2)C(=O)CN3C)CC1 (configuration not stated)	2.7%	i	10.9%	-15.8
COc1ncccc1-c1cnc2[nH]cc(CC(=O)Nc3nc(C)cs3)c2c1	-27.8%[87.6 µM]	i	13.3%[87.6 µM]	-17.2
COc1ccc(-c2cc(-c3cnn(C)c3)cn3cncc23)cc1	-14.4%[87.6 µM]	35.5µM*	-27.1%[87.6 µM]	-16.2

Assay outcomes as filed in PubChem.
